Laboratory results as given in PubChem BioAssay (Tox21).
Results filed as inconclusive are left out. Activity calls are given as the source filed them. Unless noted, the call rests on the fitted dose curve; in most records, active means well fitted curve in the direction sought with a large enough effect in the repeat runs; inconclusive means weak or mixed curves; inactive means no such curve, though single readings can be large; an effect the other way counts as inactive or inconclusive.

Tests used:
[1] = qHTS assay to test for compound auto fluorescence at 535 nm (green) in HEK293 cells (AID 720680)
[2] = qHTS assay to test for compound auto fluorescence at 460 nm (blue) in HEK293 cell free culture (AID 720681)
Outline: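 Compounds were added to cell-free DMEM with 10% FBS and fluorescence read directly. The blue channel used 405 nm excitation and 460 nm emission, with triamterene as the reference fluorophore.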

[3] = qHTS assay to test for compound auto fluorescence at 535 nm (green) in HEK293 cell free culture (AID 720682)
Outline: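 Steps: dispense DMEM/10% FBS into empty wells; pin in compound or DMSO; measure fluorescence at 485/535 nm. Values are fluorescein equivalents.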

[4] = qHTS assay to test for compound auto fluorescence at 590 nm (red) in HEK293 cell free culture (AID 720683)
Outline: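 Cell-free wells of DMEM with 10% FBS received compound, and intrinsic fluorescence was read at excitation/emission 540/590 nm. Values expressed as equivalence to Rose Bengal sodium.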

[5] = qHTS assay to test for compound auto fluorescence at 590 nm (red) in HepG2 cell free culture (AID 720684)
Outline: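 Compound was pinned into wells holding MEM with 10% FBS and no cells, and red fluorescence was read at Ex/Em 540/590 nm. Signal is expressed as auto fluorescence equivalency relative to Rose Bengal sodium.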

[6] = qHTS assay to test for compound auto fluorescence at 460 nm (blue) in HepG2 cell free culture (AID 720685)
Outline: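 Compound (23 nL) or DMSO pinned into cell-free MEM with 10% FBS; blue fluorescence read at 405/460 nm excitation/emission, expressed as auto-fluorescence equivalency to triamterene.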

[7] = qHTS assay to test for compound auto fluorescence at 535 nm (green) in HepG2 cell free culture (AID 720686)
[8] = qHTS assay to test for compound auto fluorescence at 460 nm (blue) in HepG2 cells (AID 720687)
Outline: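 HepG2 cells in MEM with 10% FBS, attached overnight at 37 C, were exposed to compound or DMSO for 1 hr at 37 C, 5% CO2. Blue fluorescence was read at 405/460 nm, with triamterene as reference fluorophore.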

[9] = target: Glucocorticoid receptor (Homo sapiens) (UniProt P04150); assay: qHTS assay to identify small molecule agonists of the glucocorticoid receptor (GR) signaling pathway (AID 720691; active means well fitted activation curve with a large enough effect in the signal ratio in the repeat runs, not every such curve was filed as active; the % refers to the signal ratio)
Outline: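 Fluorescence intensity from LiveBLAzer B/G FRET substrate (2 h, room temperature) reports beta-lactamase expression driven by the glucocorticoid response element in GR-bla HeLa cells after 18 h compound exposure at 37 C.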

[10] = qHTS assay to identify small molecule antagonists of the glucocorticoid receptor (GR) signaling pathway - cell viability counter screen (AID 720693); further: nearly all actives have a fitted effect of over 55% in size
[11] = qHTS assay for identifying genotoxic compounds that show differential cytotoxicity against isogenic chicken DT40 cell lines with known DNA damage response pathways - wild type cell line (AID 743012); further: nearly all actives have a fitted effect of over 60% in size
Outline: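 Wild type DT40, 300 cells/well, ~0.5 h settle at 37 C/5% CO2; compounds in DMSO added by pintool; 40 h at 37 C/5% CO2; CellTiter-Glo, 30 min RT; luminescence.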

[12] = qHTS assay for identifying genotoxic compounds that show differential cytotoxicity against isogenic chicken DT40 cell lines with known DNA damage response pathways - Rev3 mutant cell line (AID 743014); further: nearly all actives have a fitted effect of over 55% in size
[13] = qHTS assay for identifying genotoxic compounds that show differential cytotoxicity against isogenic chicken DT40 cell lines with known DNA damage response pathways - Rad54/Ku70 mutant cell line (AID 743015); further: nearly all actives have a fitted effect of over 60% in size
[14] = qHTS assay to identify small molecule antagonists of the androgen receptor (AR) signaling pathway - cell viability counter screen (AID 743033; further: nearly all actives have a fitted effect of over 45% in size)
[15] = target: Androgen receptor (Homo sapiens) (UniProt P10275); assay: qHTS assay to identify small molecule antagonists of the androgen receptor (AR) signaling pathway (AID 743035; active means well fitted inhibition curve with a large enough effect in the signal ratio in the repeat runs, not every such curve was filed as active; the % refers to the signal ratio)
Outline: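 Fluorescence from a beta-lactamase FRET substrate (LiveBLAzer B/G, 2 h, room temperature) measured inhibition of R1881-stimulated signaling in GeneBLAzer AR-UAS-bla HEK293 cells exposed to compound for 16 h at 37C.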

[16] = target: Androgen receptor (Homo sapiens) (UniProt P10275); assay: qHTS assay to identify small molecule agonists of the androgen receptor (AR) signaling pathway using the MDA cell line (AID 743040; further: nearly all actives have a fitted effect of over 20% in size)
Outline: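 MDA-kb2 breast carcinoma cells carrying MMTV-luciferase (responsive to AR and GR), plated 5 h then treated 16 h with compounds at 37C, 0% CO2. Read-out was ONE-Glo luminescence after 30 min at room temperature.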

[17] = qHTS assay to identify small molecule antagonists of the androgen receptor (AR) signaling pathway using the MDA cell line - cell viability counter screen (AID 743041; further: nearly all actives have a fitted effect of over 45% in size)
Outline: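 MDA-kb2 AR-luc cells (MMTV-luciferase, AR/GR responsive) treated with compounds plus R1881 agonist for 16 h at 37C. CellTiter-Fluor added at 15.5 h; fluorescence read after 30 min in the same wells.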

[18] = target: Androgen receptor (Homo sapiens) (UniProt P10275); assay: qHTS assay to identify small molecule antagonists of the androgen receptor (AR) signaling pathway using the MDA cell line (AID 743042; further: nearly all actives have a fitted effect of over 55% in size)
Outline: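 MDA-kb2 breast carcinoma cells carrying MMTV-luciferase (AR/GR responsive) were co-treated with compounds and the agonist R1881 for 16 h at 37C. Inhibition read as ONE-Glo luminescence; CellTiter-Fluor fluorescence measured in parallel for cytotoxicity.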

[19] = target: Androgen receptor (Homo sapiens) (UniProt P10275); assay: qHTS assay to identify small molecule agonists of the androgen receptor (AR) signaling pathway (AID 743036; active means well fitted activation curve with a large enough effect in the signal ratio in the repeat runs, with a control signal flat, not every such curve was filed as active; the % refers to the signal ratio)
Outline: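 Reporter line: GeneBLAzer AR-UAS-bla-GripTite (HEK293). Steps: plate cells, 4 h rest, add compounds, 16 h at 37C, add LiveBLAzer B/G substrate, 2 h at RT, read fluorescence.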

[20] = target: Glucocorticoid receptor (Homo sapiens) (UniProt P04150); assay: qHTS assay to identify small molecule antagonists of the glucocorticoid receptor (GR) signaling pathway (AID 720692; active means well fitted inhibition curve with a large enough effect in the signal ratio in the repeat runs, not every such curve was filed as active; the % refers to the signal ratio)
Outline: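 HeLa GR-bla cells; cmpd + dex 5 nM final, 18 h 37 C; LiveBLAzer B/G FRET substrate 2 h RT; fluorescence intensity read. Antagonist mode, qHTS.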
On the % scale 0 is the no-effect control and ±100 the full control effect.

Sequence of Glucocorticoid receptor (Homo sapiens) (P04150 whole entry, looked up): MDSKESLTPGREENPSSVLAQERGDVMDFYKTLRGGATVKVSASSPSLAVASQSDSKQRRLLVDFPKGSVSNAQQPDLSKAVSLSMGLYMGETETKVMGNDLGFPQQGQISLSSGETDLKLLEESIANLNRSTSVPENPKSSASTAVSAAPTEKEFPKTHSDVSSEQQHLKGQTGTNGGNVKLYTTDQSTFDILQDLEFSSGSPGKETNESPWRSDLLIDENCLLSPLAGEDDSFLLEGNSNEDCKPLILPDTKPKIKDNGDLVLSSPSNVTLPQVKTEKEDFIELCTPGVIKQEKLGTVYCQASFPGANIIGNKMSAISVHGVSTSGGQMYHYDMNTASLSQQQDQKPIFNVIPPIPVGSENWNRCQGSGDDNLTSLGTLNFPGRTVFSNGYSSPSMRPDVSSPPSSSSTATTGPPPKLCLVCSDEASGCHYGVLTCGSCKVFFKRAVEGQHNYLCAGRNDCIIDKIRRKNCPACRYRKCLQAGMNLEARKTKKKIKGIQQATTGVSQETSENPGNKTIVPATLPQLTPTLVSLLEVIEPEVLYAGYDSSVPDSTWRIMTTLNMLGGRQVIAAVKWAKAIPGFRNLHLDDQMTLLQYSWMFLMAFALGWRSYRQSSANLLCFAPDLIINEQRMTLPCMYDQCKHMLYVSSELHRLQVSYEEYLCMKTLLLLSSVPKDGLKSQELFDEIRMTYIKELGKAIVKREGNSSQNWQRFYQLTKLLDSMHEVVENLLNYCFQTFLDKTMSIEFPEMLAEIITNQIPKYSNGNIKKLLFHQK
Sequence of Androgen receptor (Homo sapiens) (P10275 whole entry, looked up): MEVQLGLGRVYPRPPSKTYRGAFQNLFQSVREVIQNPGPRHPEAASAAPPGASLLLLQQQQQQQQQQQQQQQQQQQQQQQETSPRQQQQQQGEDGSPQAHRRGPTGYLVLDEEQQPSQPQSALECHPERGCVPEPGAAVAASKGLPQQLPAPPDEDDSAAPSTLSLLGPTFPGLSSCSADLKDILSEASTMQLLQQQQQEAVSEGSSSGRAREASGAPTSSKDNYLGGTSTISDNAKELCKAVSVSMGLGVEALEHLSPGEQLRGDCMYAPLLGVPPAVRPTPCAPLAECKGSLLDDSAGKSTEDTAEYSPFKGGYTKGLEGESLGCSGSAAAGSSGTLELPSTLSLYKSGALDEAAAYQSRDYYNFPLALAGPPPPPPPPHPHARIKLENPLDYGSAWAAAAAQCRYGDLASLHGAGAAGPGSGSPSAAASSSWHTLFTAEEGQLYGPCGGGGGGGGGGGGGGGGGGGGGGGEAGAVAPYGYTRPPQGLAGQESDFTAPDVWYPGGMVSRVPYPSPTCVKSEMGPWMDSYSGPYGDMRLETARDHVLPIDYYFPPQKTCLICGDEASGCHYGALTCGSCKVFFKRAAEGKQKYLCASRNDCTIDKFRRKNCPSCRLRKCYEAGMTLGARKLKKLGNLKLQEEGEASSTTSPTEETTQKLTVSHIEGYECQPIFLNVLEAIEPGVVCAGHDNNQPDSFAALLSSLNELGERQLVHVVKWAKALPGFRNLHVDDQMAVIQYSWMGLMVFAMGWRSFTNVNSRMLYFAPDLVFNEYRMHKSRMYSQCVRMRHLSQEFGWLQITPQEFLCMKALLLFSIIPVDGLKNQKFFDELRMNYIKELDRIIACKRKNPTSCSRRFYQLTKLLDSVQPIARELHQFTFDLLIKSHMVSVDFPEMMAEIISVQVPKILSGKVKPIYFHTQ

C=CCCCCCCCCCCCC
inactive: outcome [1] | outcome [2] | outcome [3] | outcome [4] | outcome [5] | outcome [6] | outcome [7] | outcome [8] | Potency [9] | outcome [10] | Potency [11] | Potency [12] | Potency [13] | Potency [14] | Potency [15] | outcome [16] | Potency [17] | Potency [18]

CN1CCN(CC(=O)N2c3ccccc3C(=O)Nc3cccnc32)CC1
inactive: outcome [1] | outcome [2] | outcome [3] | outcome [4] | outcome [5] | outcome [6] | outcome [7] | outcome [8] | Potency [9] | outcome [10] | Potency [11] | Potency [12] | Potency [13] | Potency [17]

C[C@H](N)[C@H](O)c1cccc(O)c1
inactive: fluorescence, % of fluorescein [1] 0.0113% [at 18.6 µM] | fluorescence, % of fluorescent control [2] 2.08% [at 18.6 µM] | activity change [3] 0.048% [at 18.6 µM] | fluorescence, % of fluorescent control [4] 0.0224% [at 18.6 µM] | fluorescence, % of Rose Bengal [5] -0.249% [at 18.6 µM] | fluorescence, % of fluorescent control [6] 1.92% [at 18.6 µM] | fluorescence, % of fluorescein control [7] 0.027% [at 18.6 µM] | fluorescence, % of fluorescent control [8] 1.56% [at 18.6 µM] | Potency [9] | Potency [11] | Potency [12] | Potency [13] | Potency [14] | Potency [17]

CCCCCCCCCC(C)=O
inactive: outcome [1] | outcome [2] | outcome [3] | outcome [4] | outcome [5] | outcome [6] | outcome [7] | outcome [8] | Potency [9] | Potency [11] | Potency [12] | Potency [13] | Potency [14] | Potency [15] | outcome [19] | outcome [16] | Potency [17] | Potency [18]

Cc1ccc(S(=O)(=O)O)c(C)c1
inactive: outcome [1] | outcome [2] | outcome [3] | outcome [4] | outcome [5] | outcome [6] | outcome [7] | outcome [8] | Potency [9] | outcome [10] | Potency [11] | Potency [12] | Potency [13] | Potency [14] | Potency [17]

CCCCCCOC(=O)CC
inactive: outcome [1] | outcome [2] | outcome [3] | outcome [4] | outcome [5] | outcome [6] | outcome [7] | outcome [8] | Potency [9] | outcome [10] | Potency [11] | Potency [12] | Potency [13] | Potency [14] | Potency [17]

CN1C(C)(C)CCCC1(C)C
inactive: outcome [1] | outcome [2] | outcome [3] | outcome [4] | outcome [5] | outcome [6] | outcome [7] | outcome [8] | Potency [9] | outcome [10] | Potency [11] | Potency [12] | Potency [13] | Potency [14] | Potency [17]

CC(=O)Nc1ccc(S(=O)(=O)Cl)cc1
inactive: outcome [1] | outcome [2] | outcome [3] | outcome [4] | outcome [5] | outcome [6] | outcome [7] | outcome [8] | Potency [9] | outcome [20] | Potency [11] | Potency [12] | Potency [13] | Potency [14] | Potency [17]

CCN(CC)CC(=O)Nc1c(C)cccc1C
inactive: outcome [1] | outcome [2] | outcome [3] | outcome [4] | outcome [5] | outcome [6] | outcome [7] | outcome [8] | Potency [9] | outcome [20] | outcome [10] | Potency [13] | outcome [19] | outcome [16] | Potency [17] | Potency [18]

COc1ccc2c(c1OC)C(=O)O[C@@H]2[C@H]1c2c(cc3c(c2OC)OCO3)CCN1C
inactive: outcome [1] | outcome [2] | outcome [3] | outcome [4] | outcome [5] | outcome [6] | outcome [7] | outcome [8] | Potency [9] | outcome [10] | Potency [11] | Potency [13] | Potency [14] | Potency [17]

C[Si](C)(C)C
inactive: outcome [1] | outcome [2] | outcome [3] | outcome [4] | outcome [5] | outcome [6] | outcome [7] | outcome [8] | Potency [9] | outcome [10] | Potency [11] | Potency [12] | Potency [13] | Potency [14] | Potency [17]

O=C1c2ccccc2C(=O)N1CCl
inactive: outcome [1] | outcome [2] | outcome [3] | outcome [4] | outcome [5] | outcome [6] | outcome [7] | outcome [8] | Potency [9] | outcome [10] | Potency [11] | Potency [14] | Potency [15] | outcome [19] | outcome [16] | Potency [17] | Potency [18]

O=C(c1ccc(O)cc1)c1ccc(O)c(O)c1O
inactive: outcome [1] | outcome [2] | outcome [3] | outcome [4] | outcome [5] | outcome [6] | outcome [7] | outcome [8] | Potency [9] | outcome [10] | Potency [14]

BrCCCCCBr
inactive: outcome [1] | outcome [2] | outcome [3] | outcome [4] | outcome [5] | outcome [6] | outcome [7] | outcome [8] | Potency [9] | outcome [10] | Potency [11] | Potency [12] | Potency [13] | Potency [14] | Potency [17]

Cc1cccc(C)c1NC(=O)c1ccccc1C(=O)O
inactive: outcome [1] | outcome [2] | outcome [3] | outcome [4] | outcome [5] | outcome [6] | outcome [7] | outcome [8] | Potency [9] | outcome [10] | Potency [11] | Potency [12] | Potency [13] | Potency [14] | Potency [15] | outcome [19] | outcome [16] | Potency [17] | Potency [18]

Cc1ccsc1/C=C/C1=NCCCN1C
inactive: fluorescence, % of fluorescein [1] 0.007% [at 18.6 µM] | fluorescence, % of fluorescent control [2] -0.0198% [at 18.6 µM] | activity change [3] 0.0151% [at 18.6 µM] | fluorescence, % of fluorescent control [4] -0.0392% [at 18.6 µM] | fluorescence, % of Rose Bengal [5] -0.469% [at 18.6 µM] | fluorescence, % of fluorescent control [6] -0.0937% [at 18.6 µM] | fluorescence, % of fluorescein control [7] -0.205% [at 18.6 µM] | fluorescence, % of fluorescent control [8] 0.164% [at 18.6 µM] | Potency [9] | outcome [20] | Potency [11] | Potency [12] | Potency [13] | Potency [14] | Potency [17]
